Mito fusion act: inhibitors of mitochondrial division or activators of mitochondrial fusion. S. cerevisiae fusion-defective mutant growth rescue, CellTiterGlo 48 h. Potency, µM (series often up to 46.1 µM), without a hit: at the highest dose growth rescue (activation), most hits filed as activators. 320,000 tested, 0.23% active; also: potency is read from the fitted curve at half-maximal effect; % of control where 0% means no effect; nearly all actives have a fitted effect of over 45% in size
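Temperature-sensitive fusion-defective S. cerevisiae (e.g. fzo1-1, mgm1-5) were grown with compound in YPEG medium (3% ethanol, 3% glycerol) for 48 hours at 37C. Growth rescue was measured as viability by CellTiterGlo luminescence after 10 minutes at ambient.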
B2AR arrestin: recruits beta-arrestin to the human beta2-adrenergic receptor; Potency, µM (highest dose often 46.1 µM), inactives show at the top dose activation, most hits filed as activators; P07550; beta-arrestin recruitment to beta2AR, cell-based reporter; 330,000 tested, 0.02% active; AID 492947;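 also: potency is read from the fitted curve at half-maximal effect; 0% = DMSO controls and full agonism = EC100 isoproterenol or metaproterenol; nearly all actives have a fitted effect of over 65% in size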
Target sequence (P07550 whole entry, looked up): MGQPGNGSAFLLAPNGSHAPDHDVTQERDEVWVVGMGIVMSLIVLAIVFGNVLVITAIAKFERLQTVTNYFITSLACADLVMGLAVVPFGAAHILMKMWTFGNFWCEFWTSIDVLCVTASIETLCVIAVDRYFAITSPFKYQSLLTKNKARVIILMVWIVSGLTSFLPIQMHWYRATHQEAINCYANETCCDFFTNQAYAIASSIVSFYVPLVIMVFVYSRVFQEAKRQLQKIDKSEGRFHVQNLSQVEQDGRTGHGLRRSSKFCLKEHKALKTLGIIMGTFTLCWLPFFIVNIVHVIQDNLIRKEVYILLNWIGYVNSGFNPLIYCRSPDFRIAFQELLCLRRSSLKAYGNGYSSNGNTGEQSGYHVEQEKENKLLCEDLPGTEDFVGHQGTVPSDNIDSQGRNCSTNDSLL
ClpP mod: qHTS Assay for Activators of ClpP | ATP-dependent Clp protease proteolytic subunit (Bacillus subtilis (strain 168)), P80244 | purified B. subtilis ClpP, FRET peptide cleavage, 20 min | Potency, µM (series often up to 57.5 µM), inactives show top-dose activity change, negative = active | 340,000 tested, 1.9% active | AID 651965, 2013; active = well fitted falling curve with a large enough effect; inconclusive = small, poorly fitted or top-dose-only effect; inactive = no such curve, though single readings can be large or run the other way; also: potency is read from the fitted curve at half-maximal effect; the source files actives as falling curves though it sought activators and does not explain the sign; nearly all actives have a fitted effect of over 65% in size
Target sequence (P80244 whole entry, looked up): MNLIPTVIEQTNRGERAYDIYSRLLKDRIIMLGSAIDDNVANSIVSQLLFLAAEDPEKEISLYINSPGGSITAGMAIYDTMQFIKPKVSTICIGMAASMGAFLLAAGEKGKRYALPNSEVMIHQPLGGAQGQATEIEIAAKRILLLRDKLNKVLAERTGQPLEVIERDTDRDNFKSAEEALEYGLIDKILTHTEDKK
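Buffer: 100 mM Tris/HCl pH8, 100 mM KCl, 0.05% low protease BSA, 2.5% glycerol, 0.01% Tween-20. ClpP 10 microg/mL final; 20 min RT; delta FRET normalized to ADEP and DMSO controls.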
uPA surface inh: cell surface uPA generation inhibition. 330,000 tested, 0.31% active. cell surface uPA generation assay, qHTS. Potency, µM (doses to about 38.3 µM), for the others: top-dose activity change, negative = inhibition, usual class: inhibitors. AID 540303; active = well fitted inhibition curve with a large enough effect; inconclusive = small, poorly fitted or top-dose-only effect; inactive = no such curve, though single readings can be large or run the other way; tested in mouse RAW 264.7 cells; also: potency is read from the fitted curve at half-maximal effect; % is scaled to controls: 0 for no effect and ±100 for the full control effect; nearly all actives have a fitted effect of over 55% in size
Giardia kill: Giardia lamblia killing | Giardia lamblia trophozoite viability | activity change, % at 7.66 µM, hits read low | 340,000 tested, 0.15% active | AID 540267; in the data active = activity change below about -80%; inconclusive = between about -30% and that limit;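 also: parasites exposed to compound for two days anaerobically before the ATP read; % is scaled to controls: 0 for no effect and ±100 for the full control effect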
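Luminescent ATP signal served as the viability read-out, measured 15-30 min after adding ATP detection reagent to trophozoites that had been incubated with compounds for 48 hrs at 37 deg C anaerobically at 100 cells/well.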
p53 reactivator: re-activators of mutant p53. 320,000 tested, 0.063% active. H1299 p53-A138V BP100-luciferase reporter, luminescence, 24 h. Potency, µM (top dose mostly 92.2 µM), inactives show at the highest dose activity change, positive = activation, most hits filed as activators; also: potency is read from the fitted curve at half-maximal effect; % of control where 0% means no effect; nearly all actives have a fitted effect of over 45% in size
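H1299 (p53-null), stable ts p53-A138V + BP100-Luc; 1000 cells/well, Opti-MEM/10% FBS; cpd 4 pt, 1:5; 24 h, 37 deg C, 5% CO2; detection reagent 10 min RT; luminescence.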
The depositor's hits bear a star; u = inconclusive; x = no result shown. Most compounds without a hit are left out; they make up all but 2.1% or so of the library. Unless noted, calls follow the shape of the dose curve; as a rule, active = well fitted curve in the direction sought with a large enough effect; inconclusive = small, poorly fitted or top-dose-only effect, or another doubt; inactive = no such curve, though single readings can be large; an effect the other way counts as inactive or inconclusive.

SMILES | Mito fusion act | B2AR arrestin | ClpP mod | uPA surface inh | Giardia kill | p53 reactivator
O=C(NCCc1ccc(Cl)cc1)C1CCN(Cc2cc3ccccc3n2Cc2ccccc2)CC1 | x | x | -18.2% | x | x | x
CSc1ccc(-c2cc(=O)c3ccccc3o2)cc1 | 5.9% | 0.1% | 10µM* | -14.8% | -5.7 | u
CCCc1cc(=O)n2[nH]c(-c3ccccc3)cc2n1 | -3.5% | -0.2% | 22.4µM* | 1.2% | 5.9 | u
O=C(CN1CCC2(CC1)OCCO2)c1ccc2cc[nH]c2c1 | 0.4% | -0.2% | 31.6µM* | 1.0% | 13.5 | 0.5%
CC(C)OC(=O)c1cc2c(ccn2C)n1CC(=O)N(Cc1ccccc1)c1ccc(F)cc1 | 21.7% | 2.7% | 31.6µM* | -3.3% | -7.0 | 7.2%
O=Nc1c(O)n(Cc2ccc(Cl)cc2)c2ccccc12 | 9.4% | -0.5% | 4.2% | 0.3% | -1.5 | -6.1%
O=C(/C=C/c1cccs1)Nc1nccs1 | -0.7% | -0.2% | 1.5% | -28.2% | -2.5 | u
COc1ccc(C(=O)Nc2cccc(-c3ccc(N4CCOCC4)nn3)c2)cc1OC | 1.5% | 0.0% | -1.7% | -10.6% | -27.2 | 8.4%
O=C(COc1ccccc1)Nc1cccc(-c2nc3cc4ccccc4cc3[nH]2)c1 | -5.4% | 0.3% | 6.31µM* | x | -26.9 | 26.4%
Cn1c(-c2ccccc2)cc2c3no[n+]([O-])c3ccc21 | -12.5% | -1.0% | 2.5% | -15.2% | -24.0 | 7.08µM*
C#CCSc1nc(-c2cccs2)ccc1C#N | 7.3% | -0.2% | 31.6µM* | -2.8% | -22.7 | 20.7%
FC(F)(F)c1cccc(N2CCN(c3ncnc4c3nc3n4CCCC3)CC2)c1 | x | x | -2.6% | x | x | x
CCC12CN3CC(C)(CN(C1)C3c1ccccc1C)C2=O (centres undefined) | x | x | -2.2% | x | x | x
O=C(COc1ccccc1)Nc1ccc(-c2ccc(N3CCOCC3)nn2)cc1 | -2.3% | 0.1% | 15.8µM* | -6.8% | -6.3 | 28.4%
COCCCNC(=O)c1c[nH]c2ccc(S(=O)(=O)N3CCC4(CC3)OCCO4)cc2c1=O | 4.9% | -0.3% | x | 3.2% | -7.7 | -2.1%
Cc1nn(-c2cccc(Cl)c2)c2nc(-c3ccco3)cc(C(=O)O)c12 | 0.4% | -0.2% | 14.1µM* | 3.9% | -14.2 | -2.7%
CCc1ccccc1NC(=O)c1cn(C)c(=O)c2ccccc12 | x | x | -11.2% | x | x | x
COc1cccc(C(=O)N(Cc2cccnc2)c2nc3c(OC)ccc(C)c3s2)c1OC | x | x | -3.6% | x | x | x
O=C(O)C1C2C=CC(O2)C1C(=O)NCc1ccc2c(c1)OCO2 (centres undefined) | -4.8% | -0.1% | -1.1% | 0.2% | -4.1 | 6.0%
O=C(NCCN1CCOCC1)c1c[nH]c2ccc(S(=O)(=O)N3CCOCC3)cc2c1=O | -4.1% | -0.3% | 31.6µM* | -1.2% | 8.2 | 2.7%
COc1cc(OC)c(C(=O)Nc2cccc(C(C)=O)c2)cc1OC | 5.9% | -0.1% | 15.8µM* | -4.7% | 10.9 | 8.7%
CC(C)(C)NC(=O)C(c1cccs1)N(CC1CCCO1)C(=O)Cn1nnc(-c2cccs2)n1 (centres undefined) | 7.08µM* | 0.3% | -1.7% | 3.3% | 5.8 | -0.6%
COc1ccc2oc(=O)c(C(=O)NCc3cccnc3)cc2c1 | -2.6% | -0.6% | 28.2µM* | -5.7% | 6.5 | 2.4%
Cc1cccc(CNC(=O)c2ccc(C)c(-n3c(C)nc4cccnc43)c2)c1 | x | x | -16.2% | x | x | x
CN(/N=C/c1ccc2c(c1)OCO2)c1ccccc1 | 7.1% | -0.4% | -0.3% | 4.0% | -19.4 | 10µM*
SMILES | Mito fusion act | B2AR arrestin | ClpP mod | uPA surface inh | Giardia kill | p53 reactivator
COCCCNC(=O)CC(NS(=O)(=O)c1ccc(OC)cc1)c1ccc(OC)cc1 (centres undefined) | -10.7% | -0.7% | 22.4µM* | 8.3% | 12.2 | 8.6%
COc1ccc(-c2noc(CCCC(=O)NCc3ccco3)n2)cc1OC | 0.5% | -0.2% | 28.2µM* | -0.1% | 10.0 | 2.0%
O=C(OCC(=O)N1CCOCC1)c1cnc(Cl)c(Cl)c1 | -3.2% | -1.7% | 0.1% | -8.3% | -22.6 | 16.7%
CCN(CC)c1ccc(C=C(c2nnnn2-c2ccccc2)c2nnnn2-c2ccccc2)cc1 | 0.7% | -1.1% | 28.2µM* | 6.1% | 1.0 | -2.5%
Clc1ccc(CCNc2ncnc3c2c(-c2ccccc2)cn3-c2ccccc2)cc1 | x | x | 20µM* | x | x | x
CCCn1c(N)c(N(CCOC)C(=O)c2cccc(S(=O)(=O)N3CCCc4ccccc43)c2)c(=O)[nH]c1=O | 5.1% | -3.1% | 31.6µM* | 10.7% | 3.8 | 7.0%
COc1ccc(NC(=O)Nc2cc3oc4ccccc4c3cc2OC)cc1 | -1.4% | -0.2% | -21.6% | 22.2% | -16.5 | -3.6%
Brc1c(-c2ccccc2)nc2n1Cc1ccccc1-2 | -4.8% | -0.9% | 1.0% | u | u | u
Cn1c(/C(C#N)=C(\O)c2ccc(Cl)s2)nc2ccccc21 | -2.5% | 0.1% | 0.5% | 9.1% | -5.4 | u
O=C(CNc1ccccc1)N/N=C/c1ccc([N+](=O)[O-])cc1 | 7.3% | 5.1% | -0.6% | -6.5% | 3.2 | 1.5%
COc1ccccc1/C=C/C(=O)OC(C)CN1CCOCC1 (centres undefined) | 0.1% | 0.2% | 31.6µM* | -1.3% | 5.5 | -1.4%
CN(CC(=O)Nc1ccccc1C(F)(F)F)C(=O)CCc1nc2sc3c(c2c(=O)[nH]1)CCCC3 | -0.4% | -0.4% | -9.6% | 3.2% | -6.8 | -26.6%
CCOc1ccccc1Cn1c(=O)oc2ccc(C)cc21 | -0.2% | -0.5% | 25.1µM* | 1.3% | -12.7 | -10.9%
COc1ccc2oc(C(=O)OCC(=O)Nc3ccc(N4CCOCC4)cc3)c(C)c2c1 | -4.8% | -0.1% | 31.6µM* | -3.7% | -16.5 | 8.7%
Cc1ccc(-c2csc(NC(=O)c3ccc(C)o3)n2)cc1 | u | 0.1% | -24.7% | 1.7% | 6.7 | -6.7%
Cc1onc(-c2ccccc2)c1C(=O)Nc1nc2c(s1)C(=O)CC(C)(C)C2 | 17.6% | -0.5% | -18.3% | -1.7% | -2.4 | -13.1%
O=C(Nc1ccc2nc(SCC(=O)N3CCCc4ccccc43)sc2c1)c1ccccc1 | x | x | 14.1µM* | x | x | x
Cc1cccn2c(=O)c3cc(C(=O)NCCN4CCOCC4)c(=N)n(CCc4ccccc4)c3nc12 | 1.2% | -0.3% | 3.16µM* | 1.4% | 13.2 | -1.9%
CN(C)CCCNc1nc(-c2ccccc2)c2c(c1C#N)CC(C)(C)OC2 | -12.8% | 0.1% | 3.8% | -5.5% | 7.5 | -0.2%
COc1cccc(N(C(=O)CCl)C(C(=O)NCCc2ccccc2)c2cccs2)c1 (centres undefined) | 19.6% | -0.9% | -0.4% | -12.4% | -5.5 | -23.3%
CCN(CC(=O)Nc1ccccc1C(F)(F)F)C(=O)CCc1nc2sc3c(c2c(=O)[nH]1)CCCC3 | -13.0% | -0.1% | 15.8µM* | 1.8% | -3.1 | -0.2%
COc1cccc(NC(=O)COc2ccccc2C(=O)Nc2ccccc2)c1 | x | x | 3.4% | x | x | x

High-throughput results (PubChem BioAssay)
